Most compounds without a hit are left out; they make up all but 3.7% or so of the library.
GLP1R ag: agonists of human GLP-1 receptor; P43220; HEK293 GLP-1R CRE-luciferase, luminescence, 4-6 h; cells express a hypersensitive GLP-1R form; Potency, µM (titrated, usually from 45.6 µM), without a hit: top-dose activation, usual class: activators; 380,000 tested, 0.007% active; AID 624172; note: % of control where 0% means no effect
Target sequence (P43220 whole entry, looked up): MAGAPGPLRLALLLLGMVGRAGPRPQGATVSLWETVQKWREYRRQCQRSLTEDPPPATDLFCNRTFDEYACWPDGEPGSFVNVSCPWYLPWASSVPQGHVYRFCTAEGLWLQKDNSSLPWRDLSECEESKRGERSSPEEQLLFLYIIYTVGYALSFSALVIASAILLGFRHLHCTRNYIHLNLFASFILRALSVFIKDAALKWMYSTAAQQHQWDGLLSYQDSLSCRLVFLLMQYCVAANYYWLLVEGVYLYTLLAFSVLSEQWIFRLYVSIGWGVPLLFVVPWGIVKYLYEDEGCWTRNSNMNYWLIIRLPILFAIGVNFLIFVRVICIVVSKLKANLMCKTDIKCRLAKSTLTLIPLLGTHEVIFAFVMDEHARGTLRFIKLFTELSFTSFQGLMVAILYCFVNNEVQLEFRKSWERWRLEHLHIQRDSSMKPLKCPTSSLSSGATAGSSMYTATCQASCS
ATXN2 expr inh: reduces ATXN2 reporter expression in HEK-293 cells. HEK-293 ATXN2-luciferase reporter, luminescence, 24 h. Potency, µM (top dose mostly 57 µM), for the others: top-dose activity change, negative = inhibition, actives largely listed as inhibitors. 360,000 tested, 0.72% active. AID 1745845; note: % is set by controls: 0 for no effect and ±100 for the full control effect; nearly all actives have a fitted effect of over 55% in size
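qHTS (up to 57 uM final) was run with 24 h compound exposure of reporter cells at 37 °C. Each well was multiplexed: SteadyGlo luminescence measured ATXN2-luciferase expression after a fluorogenic Gly-Phe-AFC viability readout (25 uM final).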
GLP-1R inv ag: GLP-1 receptor (human) inverse agonism; P43220; HEK293 GLP-1R CRE-luciferase, luminescence, 24 h; GLP-1R form is constitutively active; Potency, µM (highest dose often 38.3 µM), without a hit: top-dose activity change, negative = inhibition, usual class: inhibitors; 410,000 tested, 1.6% active; note: % is set by controls: 0 for no effect and ±100 for the full control effect; nearly all actives have a fitted effect of over 55% in size
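Inverse agonists were sought by their lowering of basal cAMP reporter luciferase output in HEK293 cells stably carrying constitutively active human GLP-1R, after 24 h compound treatment.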
TGFb inhibitor: blocks TGF-b signaling | HepG2 CAGA-GFP TGF-b/SMAD3 reporter, GFP fluorescence, 18 h; TGF-beta stimulated, 500 pg/mL final | Potency, µM (highest dose often 46.1 µM), without a hit: at the top dose activity, negative = inhibition, usual class: inhibitors | 410,000 tested, 1.2% active | AID 588855; note: % is set by controls: 0 for no effect and ±100 for the full control effect; nearly all actives have a fitted effect of over 65% in size
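TGF-beta reporter screen: HEPG2 CAGA-GFP, 1% FBS, 500 pg/mL TGF-beta final, 18 h; per-cell GFP summed per well; curves fitted and categorized by class.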
S2 tox: reduces viability in counter-screen for ATXN expression inhibitors; S2 cells (HEK-293 line with an ATXN2-luciferase reporter) viability, CellTiter-Fluor protease fluorescence, 24 h; Potency, µM (series often up to 56.7 µM), actives largely listed as cytotoxic; 400,000 tested, 0.49% active; AID 651635; note: nearly all actives have a fitted effect of over 40% in size
HepG2 tox: counter-screen for TGF-b inhibitors: cytotoxicity in HepG2 cells; HepG2 CAGA-GFP viability, ATP luminescence, 18 h; Potency, µM (titrated, usually from 46.1 µM), for the others: at the top dose activity change, negative = cytotoxicity, usual class: cytotoxic; 410,000 tested, 0.76% active; AID 588856
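HepG2 CAGA-GFP cells (1000/well, DMEM with 1% FBS) received compound, then TGF-beta at 500 pg/mL final, and were incubated 18 hours at 37 degrees C. Viability was read by CellTiter-Glo luminescence. Media-only wells were set as complete cell-killing and DMSO as no toxicity.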
Starred values were filed as active, the others as inactive; ! = not confirmed by another sample; [ ] = dose if it differs, or a comment. Calls come from the whole dose curve; as a rule, active = well fitted curve in the direction sought with a large enough effect; inconclusive = small, poorly fitted or top-dose-only effect, or another doubt; inactive = no such curve, though single readings can be large; an effect the other way counts as inactive or inconclusive. Potency is the fitted concentration of half-maximal effect.

COc1ccc(S(=O)(=O)N2CCCc3ccccc32)cc1[N+](=O)[O-] was read as GLP1R ag 22%, ATXN2 expr inh -25%, GLP-1R inv ag 11µM*, TGFb inhibitor -13%, S2 tox inactive and HepG2 tox -25%.
Screening O=C(/C=C/c1ccccc1)NC(NC(=S)Nc1cc(Cl)ccc1Cl)C(Cl)(Cl)Cl (stereo not given) returned GLP1R ag -7%, ATXN2 expr inh inconclusive, GLP-1R inv ag -3%, TGFb inhibitor 2.2µM*, S2 tox inconclusive and HepG2 tox -7%.
COc1ccc(-c2cc3nc(CCl)[nH]c(=O)c3s2)cc1 was read as GLP1R ag -3%, ATXN2 expr inh 13µM*, GLP-1R inv ag inconclusive, TGFb inhibitor inconclusive, S2 tox inactive and HepG2 tox 22µM*.
Screening O=C(Nc1ccccc1)c1cc(C2CCCN(C(=O)c3ccccc3)C2)on1 (stereo not given) returned GLP1R ag 10%, ATXN2 expr inh 42%, GLP-1R inv ag 16%, TGFb inhibitor -9%, S2 tox inactive and HepG2 tox -17%.
Cc1ccc(CC(=O)N2CCN(c3cccc(C(F)(F)F)c3)CC2)cc1 was read as GLP1R ag 0%, ATXN2 expr inh -3%, GLP-1R inv ag 8.9µM*, TGFb inhibitor -25%, S2 tox inactive and HepG2 tox 3%.
CC(=O)Nc1ccc(-c2csc(NC(=O)Cc3cccc(F)c3)n2)cc1 was read as GLP1R ag 11%, ATXN2 expr inh -37%, GLP-1R inv ag 11µM*, TGFb inhibitor -28%, S2 tox inactive and HepG2 tox -3%.
Cc1cccc(CNC(=O)c2c3n(c(C)cc2=O)-c2ccccc2SC(c2sccc2C)C3)n1 (stereo not given) was read as S2 tox inactive.
`Cc1ccc(-c2[nH]ncc2/C=N/n2c(COc3ccccc3)nc3ccccc3c2=O)cc1` gave GLP1R ag 2%, ATXN2 expr inh inconclusive, GLP-1R inv ag inconclusive, TGFb inhibitor 10µM* and HepG2 tox 14µM*.
Screening CCc1nc2c(OCCC3CCCCC3)cccn2c1N(C)C(=O)c1ccc(C)cc1 returned GLP1R ag -1%, ATXN2 expr inh inconclusive, GLP-1R inv ag inconclusive, TGFb inhibitor inconclusive, S2 tox inconclusive and HepG2 tox 20µM*.
`CCOc1ccccc1C(=O)N1CCc2cc(OC)c(OC)cc2C1COc1ccc2c(C)cc(=O)oc2c1` (stereo not given) gave ATXN2 expr inh 5%, GLP-1R inv ag 8%, TGFb inhibitor 1%, S2 tox inactive and HepG2 tox 6%.
For Cc1cnc(-n2ncc(C(=O)NCC3CCCN(C)C3)c2C)nc1-c1cccs1 (stereo not given) the results were S2 tox inactive.
For Cc1ccc(Nc2nc(NCCO)c3ccccc3n2)cc1C the results were GLP1R ag 6%, ATXN2 expr inh -20%, GLP-1R inv ag inconclusive, TGFb inhibitor 14µM*, S2 tox inactive and HepG2 tox -65%.
For CCn1c2ccccc2c2cc(C3C(C#N)=C(N)Oc4n[nH]c(COC)c43)ccc21 (stereo not given) the results were GLP1R ag -11%, ATXN2 expr inh 2.5µM*, GLP-1R inv ag inconclusive, TGFb inhibitor 10µM*, S2 tox inactive and HepG2 tox 4µM*.
For COc1ccc(NC(=O)C2Cc3c(-c4ccc(NC(C)=O)cc4)ccnc3O2)cc1OC (stereo not given) the results were GLP1R ag -2%, ATXN2 expr inh -2%, GLP-1R inv ag 23%, TGFb inhibitor 12%, S2 tox inactive and HepG2 tox -1%.
For Cc1ccc(OCC(=O)c2cc(C)c(C)cc2C)c([N+](=O)[O-])n1 the results were GLP1R ag -17%, ATXN2 expr inh 1%, GLP-1R inv ag 48%, TGFb inhibitor 11µM*, S2 tox inactive and HepG2 tox -32%.
Screening COc1ccccc1N1CCN(C(=O)C2CCN(S(=O)(=O)c3cccs3)CC2)CC1 returned ATXN2 expr inh 12%, GLP-1R inv ag -10%, TGFb inhibitor -8%, S2 tox inactive and HepG2 tox -22%.
`O=C(c1cccnc1)C1CCCN(Cc2ccc3c(c2)CN(C(=O)c2cnccn2)CCO3)C1` (stereo not given) gave S2 tox inactive.
Screening CCOC(=O)c1ccc(NC(=O)c2ccc(C)c(S(=O)(=O)N3CCOCC3)c2)cc1 returned GLP1R ag -45%, ATXN2 expr inh 25µM*, GLP-1R inv ag inconclusive, TGFb inhibitor -6%, S2 tox 28µM* and HepG2 tox -45%.
Cc1cccc(-n2ccnc2SCC(=O)Nc2ccc(F)cc2F)c1C was read as GLP1R ag 13%, ATXN2 expr inh -10%, GLP-1R inv ag inconclusive, TGFb inhibitor -3%, S2 tox inactive and HepG2 tox -19%.
O=C(Nc1ccc(OC(F)F)cc1)c1nc(S(=O)(=O)Cc2ccccc2F)ncc1Cl was read as TGFb inhibitor 13µM* and HepG2 tox 11µM*.
COC(=O)C1CCCCN1Cc1ccc2c(c1)CN(C1CCSCC1)CCO2 (stereo not given) was read as S2 tox inactive.
O=C1C(SCCO)=C(SCCO)C(=O)c2ccccc21 was read as GLP1R ag -13%, ATXN2 expr inh inconclusive, GLP-1R inv ag -85%, TGFb inhibitor 3.2µM* and HepG2 tox 7.1µM*!.
Cc1cc(C)c(OCCN(C)C)c(Cl)c1 was read as GLP1R ag -2%, ATXN2 expr inh -9%, GLP-1R inv ag -19%, TGFb inhibitor 23%, S2 tox inactive and HepG2 tox 1%.
For Cc1cc(C)c2nc(N(CCCN(C)C)C(=O)c3ccc(S(=O)(=O)N4CCCCCC4)cc3)sc2c1 the results were GLP1R ag -6%, ATXN2 expr inh inconclusive, GLP-1R inv ag 13µM*, TGFb inhibitor 16µM*, S2 tox inactive and HepG2 tox -74%.
Screening CCCC(c1nnnn1Cc1ccc2c(c1)OCO2)N1CCC(C(N)=O)CC1 (stereo not given) returned GLP1R ag 3%, ATXN2 expr inh -4%, GLP-1R inv ag 8%, TGFb inhibitor -2%, S2 tox inactive and HepG2 tox 20µM*.
Screening Cc1ccc2nc(N(Cc3cccnc3)C(=O)C3CCCCC3)sc2c1 returned GLP-1R inv ag 9%, TGFb inhibitor -1% and HepG2 tox -4%.
Screening Cc1[nH]n(-c2ccccc2)c(=O)c1/C=N/O returned GLP1R ag -4%, ATXN2 expr inh 2%, GLP-1R inv ag 0%, TGFb inhibitor -13%, S2 tox inactive and HepG2 tox -30%.
For O=Nc1c(O)n(Cc2ccccc2)c2ccccc12 the results were GLP1R ag 4%, ATXN2 expr inh -16%, GLP-1R inv ag -30%, TGFb inhibitor -20%, S2 tox inactive and HepG2 tox -29%.
Screening CC(C)c1ccc(OCC(O)CN2CCN(c3ccccc3)CC2)cc1 (stereo not given) returned GLP1R ag 8%, ATXN2 expr inh -18%, GLP-1R inv ag 10µM*, TGFb inhibitor 6%, S2 tox inconclusive and HepG2 tox -34%.
CCC(=O)OCCNc1cc(Sc2nccn2C)c2nonc2c1[N+](=O)[O-] was read as GLP1R ag -25%, ATXN2 expr inh inconclusive, GLP-1R inv ag 8%, TGFb inhibitor 11µM* and HepG2 tox -124%.
